Screening results: PubChem, several laboratories
PLK1 inh – human PLK1 kinase inhibitors, primary screen, biochemical, TR-FRET | inhibition, % at 10 µM | hit rate 0.53% among 97,000 | AID 619, 2007 | recombinant PLK1 kinase, TR-FRET peptide phosphorylation;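 active = inhibition of 50% or more in the single-concentration screen; inactive = inhibition below 50%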;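 also: 0% = DMSO max control and 100% = H-89 dihydrochloride min control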
Plk1 PBD FP – Plk1 polo box domain binding inhibitors, primary screen, biochemical, fluorescence polarization; hit rate 0.13% among 97,000; Plk1 PBD phosphopeptide binding; inhibition, %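 (tested at about 20 µM)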; Serine/threonine-protein kinase PLK1 (Homo sapiens), P53350; in the data active = inhibition above about 34%, passing the limit was not always enough
CYP2C19 act – human CYP2C19 activators, primary screen, biochemical, luminescence | Cytochrome P450 2C19 (Homo sapiens), P33261 | activation factor at 5 µM | AID 1025, 2008 | 96,000 tested, under 10 active | recombinant CYP2C19, luciferin-H EGE luminescence; active compounds read high; 0 = fully inhibited enzyme, 1 = untreated enzyme;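 active = activation factor of at least 2 at 5 µM in the primary screen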;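 also: 0 = wells with 2.5 mM tranylcypromine and 1 = vehicle-only wells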
CYP2C19 inh – blockers of cytochrome P450 2C19 activity – biochemical, luminescence, ADME assay, primary screen; CYP2C19 Supersomes, luciferin-H EGE luminescence, 30 min; P33261; inhibition, % at 5 µM; hit rate 21% among 96,000;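 active = CYP2C19 inhibition above a set limit at 5 µM in the primary screen, cut at about 50% in these data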;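 also: plate controls were negative control wells for no effect and 2.5 mM tranylcypromine positive control for full effect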
CYP2C9 inh – blockers of cytochrome P450 2C9 activity – biochemical, luminescence, ADME assay, primary screen; P11712; CYP2C9 Supersomes, luciferin-H conversion; inhibition, % at 5 µM; hit rate 20% among 96,000; AID 777, 2007;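 active = blocking of liver enzyme CYP2C9 beyond about 50% at 5 µM, limit read from the data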
Target sequence (P11712 whole entry, looked up): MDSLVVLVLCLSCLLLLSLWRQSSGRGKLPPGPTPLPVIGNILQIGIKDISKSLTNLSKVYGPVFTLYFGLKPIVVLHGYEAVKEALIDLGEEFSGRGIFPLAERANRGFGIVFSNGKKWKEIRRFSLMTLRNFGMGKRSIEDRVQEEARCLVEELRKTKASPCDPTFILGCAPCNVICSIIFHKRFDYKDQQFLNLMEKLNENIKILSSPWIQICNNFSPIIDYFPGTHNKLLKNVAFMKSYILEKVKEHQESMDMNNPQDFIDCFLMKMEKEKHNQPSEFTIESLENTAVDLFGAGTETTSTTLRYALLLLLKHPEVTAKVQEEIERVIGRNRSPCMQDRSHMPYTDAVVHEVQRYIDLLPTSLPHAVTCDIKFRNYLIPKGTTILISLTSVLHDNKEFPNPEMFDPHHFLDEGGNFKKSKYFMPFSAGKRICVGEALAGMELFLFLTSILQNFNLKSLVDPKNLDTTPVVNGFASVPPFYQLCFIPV
CYP2C9 act – human CYP2C9 activators, primary screen, biochemical, luminescence; hit rate 1.4% among 96,000; recombinant CYP2C9, luciferin-H conversion; active compounds read high; factor 1 = untreated enzyme, 0 = blocked; activation factor at 5 µM; AID 1024, 2008;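 active = activation factor of 2 or more for CYP2C9 at a 5 µM dose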;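 also: 0 = sulfaphenazole-blocked wells and 1 = vehicle-only wells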
The depositor's hits bear a star; x = no result shown. A selection: hits, their analogues and other compounds. The true share with any hit is near 28%.

SMILES | PLK1 inh | Plk1 PBD FP | CYP2C19 act | CYP2C19 inh | CYP2C9 inh | CYP2C9 act
O=C(CSC1=Nc2ccccc2C2=NC(CC(=O)NC3CCCCC3)C(=O)N12)NCc1ccco1 (stereo not given) | -14 | 0 | 1 | -2 | 11 | 0.9
C=CCn1c(SCCOc2ccccc2)nnc1C(C)NC(=O)c1ccccc1 (stereo not given) | -4 | 6 | 0.9 | 11 | 11 | 0.9
CCN=C(Nc1cccc(F)c1)SC1CC(=O)N(c2ccc(OC)cc2)C1=O (stereo not given) | 1 | 19 | 0.7 | 31 | 59* | 0.4
Cc1cc(C(=O)OCn2nnc3ccccc3c2=O)c(C)o1 | x | x | 0.5 | 53* | 38 | 0.6
CCCN1C(=O)/C(=C/c2c(NCCCOC(C)C)nc3c(C)cccn3c2=O)SC1=S | -36 | -57 | 0.7 | 28 | 49 | 0.5
O=c1c2ccccc2nc2n1CC/C2=C\c1ccccc1[N+](=O)[O-] | -8 | -4 | 1.1 | -5 | 18 | 0.8
Cc1ccccc1NC(=O)N(C(C)C)C(C)C | -8 | 13 | 0.9 | 7 | 16 | 0.8
O=C(O)CCn1c(SCc2cccc3ccccc23)nc2ccccc21 | -4 | 6 | 0.6 | 43 | 66* | 0.3
Cc1ccc(F)c(NC(=O)C2CCCCC2C(=O)O)c1 (stereo not given) | -8 | 9 | 1 | -4 | -2 | 1
O=C(c1ccccc1F)N1CCN(CC2CC3C=CC2C3)CC1 (stereo not given) | -17 | -19 | 0.3 | 69* | 6 | 0.9
CN(C)c1nc2n(c(=O)n1)C(C#N)CS2 (stereo not given) | 4 | -9 | x | x | x | x
Cc1nn(Cc2ccc([N+](=O)[O-])cc2)c(=O)n1-c1ccc(F)cc1 | -14 | -22 | 0.5 | 46 | 86* | 0.1
Cc1cccc(NC(=S)NC2CC3CCC(C2)N3Cc2ccco2)c1 (stereo not given) | -7 | 10 | 1.1 | -8 | -4 | 1
Cc1cc(C)n(C(=O)c2ccc(C)c(S(=O)(=O)N3CCCC3)c2)n1 | -8 | 27 | 0.3 | 73* | 55* | 0.5
CCCCNC(=O)Nc1ccccn1 | -2 | -19 | 0.8 | 16 | 30 | 0.7
Cn1c(SCC(=O)NC(C)(C)C)nnc1-c1ccc(C(C)(C)C)cc1 | x | x | 0.8 | 18 | 53* | 0.5
O=C(CSc1nc2ccccc2c(=O)n1Cc1ccco1)NCc1ccco1 | -7 | 5 | x | x | x | x
CCOc1ccc(N(CC(=O)NC(C)(C)C)C(=O)c2ccco2)cc1 | -9 | -41 | 0.8 | 22 | 90* | 0.1
CCCCSc1nnc(-c2c[nH]c3ccccc23)n1C | 69* | -18 | 0.4 | 56* | -1 | 1
CCOC(=O)/C(C#N)=C1/SC(CC)C(=O)N1c1ccc(Br)cc1 (stereo not given) | -6 | -21 | 0.2 | 78* | 41 | 0.6
CCOc1cc(CNCc2ccncc2)cc(Br)c1OCc1ccc(F)cc1 | -8 | -28 | 0.2 | 80* | 91* | 0.1
COc1cc2c(OC)cccc2cc1C(=O)O | -13 | -7 | 0.9 | 5 | -2 | 1
Cc1ccc(/C(COc2ccccc2O)=N\O)cc1 | -3 | 10 | 0.2 | 76* | 41 | 0.6
COc1cccc(CNc2cc(CSc3ccc(Cl)cc3)nc(C)n2)c1 | -1 | 0 | 0.1 | 94* | 96* | 0
COc1cc(/C=N/NC(=O)CCc2c(C)n[nH]c2C)ccc1O | -8 | 8 | 0.9 | 8 | 30 | 0.7
SMILES | PLK1 inh | Plk1 PBD FP | CYP2C19 act | CYP2C19 inh | CYP2C9 inh | CYP2C9 act
COCCn1c(=O)c2c(nc3n2CCN3c2ccc(C)cc2)n(C)c1=O | -11 | -4 | 1 | 1 | 0 | 1
O=C(Nc1cccnc1)C1CC(c2ccccc2O)=NO1 (stereo not given) | -14 | -19 | 0.2 | 80* | 51* | 0.5
CCC1(C)Cc2c(sc3nc(NN)n(C)c(=O)c23)CO1 (stereo not given) | -1 | -28 | 0 | 99* | 94* | 0.1
COc1ccc(C(=O)CSc2nnc(CCc3ccccc3)n2-c2ccccc2)cc1 | -12 | 2 | 0.8 | 22 | 5 | 0.9
COc1ccc(CCNS(=O)(=O)c2ccccc2)cc1OC | -3 | -18 | 0.7 | 34 | 33 | 0.7
CCC1=NN(C(=O)C(=O)Nc2ccccc2OC)C(O)(C(F)(F)F)C1 (stereo not given) | -13 | -4 | 0.8 | 15 | 62* | 0.4
Cc1cccc(NC(=O)Cn2c(C)c(C#N)c3ccccc32)c1C | -8 | 36 | 0.1 | 87* | 87* | 0.1
Cc1ccccc1Nc1nc(-c2sc(NC(=O)c3ccccc3)nc2C)cs1 | 0 | -13 | 0.4 | 55* | 10 | 0.9
COc1cc(Cl)c(C)cc1NC(=O)COC(=O)c1cnc(C)cn1 | -6 | -6 | 0.4 | 57* | 19 | 0.8
Cc1cc(/C=C2\SC(=Nc3ccc(F)cc3)NC2=O)c(C)n1-c1ccc(S(N)(=O)=O)cc1 | -10 | -4 | 0.8 | 17 | 41 | 0.6
O=C(O)Cn1nnnc1-c1ccc(F)cc1 | -13 | -1 | 1 | -3 | 0 | 1
Cc1cccc(NC(=O)CCCN2C(=O)c3cccc4cccc(c34)C2=O)c1 | 4 | 32 | 1.1 | -7 | -53 | 1.5
COc1ccc(-n2c(Cc3cccn3C)nnc2SCC(=O)Nc2cccc(F)c2)cc1 | x | x | 0.5 | 51* | 50* | 0.5
CC(C)COc1ccc(-c2nnc(-c3ccncc3)o2)cc1 | 0 | 1 | 0.2 | 78* | 42 | 0.6
CCN(CC)c1ccc(C=N/C(C#N)=C(\N)C#N)cc1 | 7 | -4 | 0.8 | 19 | 6 | 0.9
O=C(c1ccc(CNS(=O)(=O)c2ccccc2)cc1)N1CCN(c2ccccn2)CC1 | -4 | -1 | x | x | x | x
CCn1c(SCC(=O)c2cc(OC)ccc2OC)nnc1C(C)C | 1 | -4 | 0 | 99* | 41 | 0.6
C=C1c2cc(C)ccc2NC(=O)N1c1ccc(C)cc1 | 2 | -14 | 0.4 | 56* | 4 | 1
Cc1ccc(C(=O)c2coc3ccc(O)c(Cl)c23)cc1 | 0 | -11 | 0.5 | 54* | 6 | 0.9
CCOC(=O)N1CCN(C(=O)C2CCN(S(=O)(=O)c3ccc(Br)s3)CC2)CC1 | -47 | -5 | 0.5 | 48 | -35 | 1.4
O=C(NCc1cccs1)c1cnc2sccn2c1=O | x | x | 1 | 1 | 2 | 1
CCOC(=O)Nc1ccc2c(c1)N(C(=O)N1CCN(C)CC1)c1ccccc1S2 | 7 | -9 | 0.3 | 73* | 7 | 0.9
CCOc1ccccc1NC(=O)CC1NCCNC1=O (stereo not given) | -2 | 5 | 0.8 | 15 | -14 | 1.1
CCOC(=O)c1ccc(CNC(=O)CSc2nnnn2-c2ccc(Cl)cc2)o1 | -6 | -5 | 0.7 | 34 | 7 | 0.9
